Assays:
[1] = system: CHO; test: % viability of CHO cells (MTT); higher = less toxic; details: 48 h
In short: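 Percent viability of CHO cells, relative to untreated cells, was read colorimetrically by tetrazolium (MTT) assay. Cells were seeded at 10^6 cells/well and treated for 48 h with compound at 2 or 20 µM in fresh medium.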

[2] = system: HepG2-A16-CD81; test: % inhibition of HepG2 viability (CellTiter-Glo); higher = more toxic; details: 5 µM
[3] = system: Plasmodium falciparum NF54 stage IV/V gametocytes; test: % inhibition of gametocyte viability (PrestoBlue); higher = more inhibition; details: 48 h
In short: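 Stage IV/V NF54 gametocytes were exposed to compound at 1 or 5 µM for 48 h at 37 °C under stationary, hypoxic conditions, then read by PrestoBlue fluorescence at 612 nm. The percent inhibition of gametocyte viability was normalised to vehicle and kill controls from one run.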

[4] = system: Plasmodium falciparum NF54 asexual blood stage; test: % inhibition of asexual blood stage proliferation (pLDH); higher = more inhibition; details: 72 h
In short: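 Ring-stage cultures of Plasmodium falciparum NF54 at 1% haematocrit and 2% parasitaemia were treated with compound at 2 or 20 µM in 96-well plates and kept for 72 h at 37 °C under 4% CO2, 3% O2 and 93% N2. Parasite survival was measured by the parasite lactate dehydrogenase assay, read colorimetrically at 620 nm. Percent inhibition of asexual proliferation was calculated relative to control wells, and the screen was carried out on two separate occasions.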

[5] = system: Plasmodium falciparum NF54 stage IV/V gametocytes; test: % inhibition of gametocyte viability (ATP bioluminescence); higher = more inhibition; details: 24 h
In short: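 Stage IV/V NF54 gametocytes were enriched on density gradients and seeded at 30,000 per well in 96-well plates with compound at 1 or 5 µM. Plates were incubated for 24 h at 37 °C. ATP was measured with the Promega BacTiter Glo bioluminescence system. Percent inhibition of gametocyte viability was normalised to DMSO and kill controls from a single run.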

[6] = system: Plasmodium falciparum NF54 stage IV/V gametocytes; test: % inhibition of gametocyte viability (luciferase reporter); higher = more inhibition; details: 48 h
In short: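 Percent inhibition was normalised to controls from a single run. Stage IV/V gametocytes of the NF54-Pfs16-GFP-Luc line, at 2% gametocytaemia and 2% haematocrit, were exposed to compound at 1 or 5 µM for 48 h at 37 °C under stationary, hypoxic conditions. Luminescence was then read from 30 µL lysate mixed with 30 µL Promega luciferin substrate on a GloMax-Multi+ reader with 10 s integration.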

[7] = system: Plasmodium berghei ANKA liver stage in HepG2-A16-CD81; test: % inhibition of liver stage parasite viability (luciferase); higher = more inhibition; details: 5 µM; 48 h
Procedure: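 Single-concentration screen of the MMV Pandemic Response Box. P. falciparum NF54 asexual blood stages: pLDH assay, 72 h at 37 °C, 2 and 20 µM, n=2. Stage IV/V gametocytes (NF54): luciferase reporter (NF54-Pfs16-GFP-Luc, 48 h), ATP bioluminescence (24 h) and PrestoBlue (48 h) at 1 and 5 µM, n=1. P. berghei liver stage (luciferase in HepG2-A16-CD81, 48 h post infection) at 5 µM, n=4. All normalised to DMSO and kill controls as % inhibition.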
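For % inhibition of HepG2 viability (CellTiter-Glo) in this document: HepG2-A16-CD81 hepatoma cells plated as in the liver-stage assay but without sporozoites, with DMSO wells as negative and 25 µM puromycin as positive control.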

SMILES | % viability of CHO cells ([1]; 2 µM) [%] | % viability of CHO cells ([1]; 20 µM) [%] | % inhibition of HepG2 viability [2] [%] | % inhibition of gametocyte viability ([3]; 1 µM) [%] | % inhibition of gametocyte viability ([3]; 5 µM) [%] | % inhibition of asexual blood stage proliferation ([4]; 2 µM) [%] | % inhibition of asexual blood stage proliferation ([4]; 20 µM) [%] | % inhibition of gametocyte viability ([5]; 1 µM) [%] | % inhibition of gametocyte viability ([5]; 5 µM) [%] | % inhibition of gametocyte viability ([6]; 1 µM) [%] | % inhibition of gametocyte viability ([6]; 5 µM) [%] | % inhibition of liver stage parasite viability [7] [%]
CCc1ccc(C2CC(C(F)(F)F)n3ncc(C(=O)NCc4ccc(OC)cc4)c3N2)cc1 (centres undefined) | 83 | 61.2 | 8.05 | < 0 | 34.6 | 37.2 | 67.7 | 2.93 | 4.83 | < 0 | 6.49 | 
N#Cc1cc([N+](=O)[O-])ccc1Oc1ccccc1Cl | 104 | 84.9 | -4.08 | 55 | 53.9 | -2.85 | 84.9 | < 0 | < 0 | < 0 | < 0 | 
Nc1nc(O)c(Br)c(-c2ccccc2)n1 | 89.3 | 61.8 | 7.28 | < 0 | 16.6 | 6.53 | 33.7 | < 0 | < 0 | 1.49 | 9.71 | 
Cc1oncc1C(=O)Nc1ccc(C(F)(F)F)cc1 | 113 | 96.1 | -5.44 | < 0 | < 0 | 50.7 | 38 | 12 | < 0 | 23.8 | 45.6 | 
O=C(NC(=O)N1CCCc2ccccc21)c1cccc(Cl)c1 | 99.8 | 116 | 1.03 | < 0 | < 0 | -12.6 | 10.3 | < 0 | < 0 | < 0 | < 0 | 
O=C(CCCC(F)(F)F)N1CCC(c2nc(-c3nccs3)no2)CC1 | 113 | 105 | 8.03 | -0.494 | 2.08 | 7.54 | 19.8 | 0.351 | < 0 | < 0 | 8.02 | 
CC(C)Oc1ccc(-n2cnc3cc(/C=C\c4ccc(C(C)(C)O)cc4)ccc32)cc1 | 113 | 115 | 5.08 | 30.8 | 32.2 | 25.6 | 54.7 | < 0 | < 0 | < 0 | < 0 | 
Nc1cc(-c2nc3ccccc3[nH]2)n[nH]c1=O | 70.3 | 49.8 | 2.54 | 28.3 | 78.8 | 31.5 | 79.1 | 5.5 | < 0 | 1.36 | < 0 | 
CC(C)Nc1nc2cc(Cl)c(Cl)cc2n1[C@H]1O[C@@H](CO)[C@H](O)[C@@H]1O | 71.9 | 56.9 | -5.75 | 17.6 | 14 | 66.8 | 55.9 | < 0 | < 0 | < 0 | < 0 | 
CN1CCN(c2ccc3[nH]c(-c4ccc5[nH]c(-c6ccc(O)cc6)nc5c4)nc3c2)CC1 | 106 | 115 | 18.2 | < 0 | < 0 | 82.9 | 80.9 | < 0 | < 0 | < 0 | 20.9 | 
O=C(O)c1cc(-c2ccc(Br)cc2)nc2ccc(Cl)cc12 | 96.8 | 111 | 3.15 | 14.7 | 5.76 | 7.74 | -6.63 | < 0 | < 0 | < 0 | < 0 | 
O=C(CP(=O)(O)O)NCCc1cccc(Oc2ccccc2)c1 | 108 | 84.2 | 0.91 | 16.8 | 19.8 | 30.7 | 29.5 | 2.33 | < 0 | < 0 | < 0 | 
O=C(O)c1ccc(-n2nc(-c3ccccc3O)nc2-c2ccccc2O)cc1 | 85.7 | 106 | 3.21 | 8.04 | < 0 | -5.88 | -5.43 | < 0 | < 0 | < 0 | < 0 | 
Cc1cccc(CC(=O)N[C@H]2CCOC2=O)c1 | 95.4 | 98.6 | 5.04 | < 0 | 21.6 | 35.3 | 53.6 | < 0 | < 0 | < 0 | 5.44 | 
Cc1cc(NS(=O)(=O)c2ccc(-c3ccc(F)cc3F)cc2)no1 | 95.4 | 116 | 1.14 | 2.55 | 66.2 | -0.00494 | -3.92 | 0.517 | < 0 | < 0 | < 0 | 
Cc1ccc(S(=O)(=O)Nc2cccc3cccnc23)cc1 | 76 | -0.468 | -5.32 | 13.9 | < 0 | 55 | 103 | < 0 | 47.3 | < 0 | 5.04 | 
CC(Oc1ccc(Cl)cc1Cl)C(=O)NCc1ccc2c(c1)OCO2 (centres undefined) |  |  |  | < 0 | 35.3 | -4.14 | -3.59 | < 0 | < 0 | < 0 | < 0 | 7.01
COC(=O)Nc1nc2c(C)cccc2[nH]1 | 101 | 86.1 | -1.33 | < 0 | < 0 | -2.03 | -14 | < 0 | < 0 | < 0 | < 0 | 
O=[N+]([O-])/C(Br)=C/c1ccc(Br)o1 | 89.2 | 99.8 | -4.63 | 23.1 | 57 | 27.6 | 2.9 | 6.32 | 14.3 | 4.3 | 49.5 | 
CO/N=C(\C(=O)N[C@@H]1C(=O)N2C(C(=O)OCOC(=O)C(C)(C)C)=C(/C=C\c3scnc3C)CS[C@H]12)c1csc(N)n1 | 146 | 60.3 | -3.45 | < 0 | 1.37 | 7.74 | 37.7 | 0.449 | 5.98 | < 0 | 22.6 | 
CCOC(=O)N[C@@H]1CC[C@@H]2[C@@H](C1)C[C@H]1C(=O)O[C@H](C)[C@H]1[C@H]2/C=C/c1ccc(-c2cccc(F)c2)cn1 | 72.3 | 62.2 | 7.92 | 15.9 | -0.253 | 42.6 | 71.5 | 17.7 | 33 | 7.62 | 27.4 | 

From the supplement of paper PMC7801607
